ChEMBL document CHEMBL4513216, “Probing the Open Global Health Chemical Diversity Library for Multistage-Active Starting Points for Next-Generation Antimalarials” (ACS Infect Dis, 2020)
Hit rate of the full screen: of about 69,000 compounds, about 8,600 (12%) showed an effect of 50% or more. Only a selection was taken, and strong results are over-represented in it overall.

Each molecule was assayed on Plasmodium berghei (assay: Screen against P. berghei liver stage (PbLuc), transformed with Luciferase, at 10uM). Settings: tested at 10 uM.
Format: functional, HepG2

Row | SMILES | INHIBITION [%]
1 | O=C(CO[C@@H]1CC[C@H]2[C@H]1OCCN2c1ncccn1)N1CCCC1 | 24.6
2 | CCOc1ccc(Cl)cc1C1CCCCN1 (configuration not stated) | 54.9
3 | CC(C)N(CC(=O)Nc1cccc(C(=O)N(C)C)c1)C1CC1 | -0.614
4 | N#Cc1ccc(NCc2cccc(COC3CCOCC3)c2)nc1 | 7.58
5 | c1cnnc(N2CCCC2CNCc2noc(C3CC3)n2)c1 (configuration not stated) | -29.8
6 | CC(C)c1ccc(-n2ncc(C(=O)NCC3COC(C)(C)O3)c2N)cc1 (configuration not stated) | -20.1
7 | Oc1nc(N2CCCC2)nc2c1CCN(Cc1cccnc1)CC2 | 24.8
8 | CC(C)(N)C(=O)N1CCC(c2nccnc2Oc2cccc(F)c2)CC1 | 56
9 | CCCOC(=O)c1ccc(-c2ccc(/C=C3\C(=O)NC(=N)N3C)o2)cc1 | -18
10 | O=C(CN1CCC(c2ccnn2CCO)CC1)NCc1ccco1 | 58.5
11 | CN(Cc1ccccc1-n1cccn1)c1nc(N)nc2c1CCNCC2 | -18
12 | COCCOc1cccc(C(=O)N2CCCC(n3cccn3)C2)c1 (configuration not stated) | 9.94
13 | Cc1ccc(S(=O)(=O)NC(=O)CCc2cscn2)cc1Cl | 3.46
14 | O=C(c1cccs1)N1CCOCC2(C1)CN(c1cccnc1)C(=O)CO2 (configuration not stated) | 0.618
15 | CS(=O)(=O)N1CCCCC12CCCN(Cc1nccs1)C2 (configuration not stated) | 60.3
16 | O=c1ccc(-c2cccs2)nn1CN1CCOC(c2ccccc2)C1 (configuration not stated) | -16.5
17 | Cc1nc(C2CCCCN2S(C)(=O)=O)no1 (configuration not stated) | -4.87
18 | Cc1noc(CNc2ccc(OC(F)F)cc2OC(F)F)n1 | -29.9
19 | Cc1nn(CC(=O)N2CCN(Cc3cn(C)nc3C)CC2)cc1Br | 51

Row | SMILES | INHIBITION [%]
20 | O=C(CCc1ccc(Cl)cc1)NC1CCN(c2cccc(F)c2)CC1 | 47.3
21 | Cc1cnn(C2CN(Cc3nc(-c4ccsc4)no3)C2)c1 | 15.5
22 | CCOc1ncccc1CNC(=O)Nc1cc(C)nn1C | -19.6
23 | Cc1nc(CN(CCS(C)(=O)=O)C(C)C)no1 | 49.3
24 | O=C(NCCc1ccncc1)[C@@H]1CC[C@@H]2[C@@H](CCN2Cc2ccco2)O1 | 31.7
25 | CNC(=O)C1(C)CCCN1Cc1cnn(C)c1C (configuration not stated) | 37.8
26 | Cc1nccn1CCC1CCCCN1C(=O)c1ccc2nonc2c1 (configuration not stated) | -17.5
27 | CC(=O)N1CCCN(C(=O)c2oc(Br)cc2C)CC1 | 58.5
28 | CCN(CCn1cccn1)C(=O)CN1C(=O)OC[C@@H]1C(C)C | 64.5
29 | Cc1ccccc1CN(C)C(=O)CN1CCCC(Cn2cncn2)C1 (configuration not stated) | -51.5
30 | COc1ccccc1C1(O)CCCN(C(=O)c2csc(C(C)=O)c2)C1 (configuration not stated) | 36
31 | Cc1nc(CCNC(C)c2ccc3c(c2)OCCCO3)cs1 (configuration not stated) | 10
32 | CCC(C)(C)NC(=O)CN1C=Nc2ccccc2S1(=O)=O | 19.6
33 | Cc1ccc(CN2CCC3(CC(C(=O)NC4CCC4)=NO3)C2)o1 (configuration not stated) | 56.7
34 | Cc1nn(CN(Cc2ccsc2)C2CC2)c(=O)c2noc(C)c12 | 63.8
35 | COCCN(Cc1ccccn1)Cc1sccc1C | 15.2
36 | Cc1nc[nH]c1CN1C[C@H]2CC[C@@H](C1)N(C(=O)CCNS(C)(=O)=O)C2 | 26.8
37 | CCCN(CCC)C(=O)Cn1c(SC)nc2ccsc2c1=O | 39.1
38 | Cc1cc(N2CCCC(c3[nH]ncc3Cc3ccccc3)C2)nc(N)n1 (configuration not stated) | 86.8

Row | SMILES | INHIBITION [%]
39 | Cc1nn(C)c2cn(C(C)C(=O)NCc3cccnc3)nc12 (configuration not stated) | -2.37
40 | CC(C)(C)n1nc(C(=O)NCC2(C(N)=O)CCOCC2)cc1C1CC1 | 21.7
41 | CC(C)(C)CN1CCC(c2nccnc2Nc2cnccn2)CC1 | -0.232
42 | Cc1cccc(CN2C[C@@H]3CN(C(=O)c4cnoc4C)C[C@@H]3C2=O)n1 | 1.34
43 | COCCN(Cc1ccc(F)cc1Cl)C(=O)c1cc(C)n[nH]1 | 32.5
44 | Cn1cc(-c2nnn3c2COC(CNC(=O)c2cccs2)C3)cn1 (configuration not stated) | 8.64
45 | CCn1cc(Br)c(C(=O)NCc2ccc(F)cc2)n1 | -34
46 | O=C(Nc1nc2c(s1)CN(S(=O)(=O)C1CC1)CC2)C1CC1 | 37.9
47 | Cc1ccc(C)n1-c1ccsc1C(=O)NCC(=O)N1CCCC1 | -7.7
48 | Cc1ccnc(NC(=O)c2cnc(C3CCCNC3)cn2)c1 (configuration not stated) | 37.35
49 | COCC1CN(C(=O)c2cccc(C)n2)Cc2nccn2C1 (configuration not stated) | 24
50 | Cc1ccsc1C(O)CNC(=O)Cc1ccc(F)cc1 (configuration not stated) | 56
51 | CN(C)CCN(Cc1cccc(F)c1)C(=O)c1ccn(C)c(=O)c1 | 31.1
52 | CN1CCNC(Cc2ccc(-c3ccccc3)cc2)C1=O (configuration not stated) | 23.2
53 | Cc1nnc(-c2cccc(C#N)c2)n1C1CCN(C2CC2)C1=O (configuration not stated) | -25.7
54 | CC(C)c1nc(C2CCCN2CCOCC2CC2)no1 (configuration not stated) | 12.3
55 | Cc1ccc(C)c(Oc2cc(-n3nc(C)c(C#N)c3N)nc(C)n2)c1 | 55.6
56 | Cc1ccc2cc(C(=O)N3CCS(=O)(=O)CC3)[nH]c2c1 | 53.6
57 | CCN(Cc1c(C)nn(CC)c1C)S(=O)(=O)c1cnn(C)c1 | 11.8
